Assay [1] in a line: Primary qHTS for inhibitors of SARS-S pseudo-typed particle cell entry (AID 1479145). For activity change, negative = inhibition: % is set by controls: 0 for no effect and ±100 for the full control effect. Note: nearly all actives have a fitted effect of over 45% in size. Note: potency is the fitted concentration of half-maximal effect. To be noted: outcome: dose series up to 57.1 µM unless noted. On the technique in general: qHTS replaces the single test concentration by a dilution series.
A short description of assay [2]: Primary qHTS for Huh7 cytotoxicity: counterscreen for inhibitors of MERS-S pseudotyped particle cell entry (AID 1479147). For activity change, negative = cytotoxicity: % is set by controls: 0 for no effect and ±100 for the full control effect. Note: potency is the fitted concentration of half-maximal effect. To be noted: outcome: dose series up to 57.1 µM unless noted.
The nature of assay [3]: Primary qHTS for inhibitors of MERS-S pseudo-typed particle cell entry (AID 1479149). Note: nearly all actives have a fitted effect of over 60% in size. Note: potency is the fitted concentration of half-maximal effect. To be noted: outcome: dose series up to 57.1 µM unless noted.
Assay [4] in a line: Primary qHTS for Vero E6 cytotoxicity: counterscreen for inhibitors of SARS-S pseudo-typed particle cell entry (AID 1479150). For activity change, negative = cytotoxicity: % is set by controls: 0 for no effect and ±100 for the full control effect. To be noted: outcome: dose series up to 57.1 µM unless noted.
Assay [5] in a line: Cytotoxicity counterscreen for inhibitors of SARS-CoV-2 cell entry (AID 1645845). Note: nearly all actives have a fitted effect of over 50% in size. Note: potency is the fitted concentration of half-maximal effect. To be noted: outcome: dose series up to 57.1 µM unless noted. In a few lines:
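After a 15 min room-temperature ATPLite 1step step, luminescence reflected ATP remaining in HEK293-ACE2 cells exposed to compound for 1 h plus 48 h at 37 C, with percent activity set by cell and no-cell controls.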
A general note: Counterscreens check selectivity or assay interference.

Assay [6] deals with Glutathione peroxidase 1 (Homo sapiens) (UniProt P07203). Description: Primary qHTS Assay for Inhibitors of Recombinant Selenoprotein Glutathione Peroxidase 1 (GPX1) (AID 1845191; active = well fitted curve in the direction sought with a large enough effect; an effect the other way counts as inactive or inconclusive; note: nearly all actives have a fitted effect of over 65% in size). In a few lines: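 GPX1 10 nM, GR 100 nM, GSH 1 mM, NADPH 0.5 mM, CHP 0.5 mM (final). 30-min cpd preincubation, RT. Ex340/Em450 read t=0, t=15 min.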
Chain of Glutathione peroxidase 1 (Homo sapiens) (P07203 whole entry, looked up): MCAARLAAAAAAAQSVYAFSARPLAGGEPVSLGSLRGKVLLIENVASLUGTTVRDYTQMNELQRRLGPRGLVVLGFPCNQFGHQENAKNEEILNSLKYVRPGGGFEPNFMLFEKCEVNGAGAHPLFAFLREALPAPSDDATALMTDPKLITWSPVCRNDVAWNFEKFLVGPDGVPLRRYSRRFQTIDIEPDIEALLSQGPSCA
Assay [7] addresses Phospholipid hydroperoxide glutathione peroxidase GPX4 (Homo sapiens) (UniProt P36969). Description: Primary qHTS Assay for Inhibitors of Recombinant Selenoprotein Glutathione Peroxidase 4 (GPX4) (AID 1845192; active = well fitted curve in the direction sought with a large enough effect; an effect the other way counts as inactive or inconclusive; note: nearly all actives have a fitted effect of over 65% in size; for activity change, negative = inhibition: % is set by controls: 0 for no effect and ±100 for the full control effect). Put shortly:
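qHTS, GR-coupled: GPX4 200 nM + cpd 30 min RT → GSH 1 mM, NADPH 0.5 mM, GR 100 nM → CHP 0.5 mM start; fluor 340/450 at t0 and t15 min; no-enzyme wells as control.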

Assay [8] has as its target Peroxisome proliferator-activated receptor delta (Homo sapiens) (UniProt Q03181). Kind of assay: qHTS assay for small molecule agonists of peroxisome proliferator-activated receptor delta signaling (AID 588534).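 Note: 0% = DMSO basal wells and 100% = positive control agonist at 10 µM.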 In a few lines:
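Titration series tested in agonist mode on beta-lactamase reporter cells; 18 hrs at 37 C after a 5 hr pre-incubation. Readout: CCF4 fluorescence, 2 hrs RT. Hill equation gives EC50 and maximal response.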

A short description of assay [9]: Primary qHTS to identify inhibitors of SARS-CoV-2 cell entry (AID 1645846). Note: nearly all actives have a fitted effect of over 45% in size. Note: potency is the fitted concentration of half-maximal effect. To be noted: SARS-CoV-2 pseudovirus cell entry assay, luminescence; activity change, negative = inhibition: at 57.1 µM (top of the series) unless noted. Put shortly:
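Inhibition of spike-mediated entry was scored in human ACE2-transfected Expi293F cells. Particles were MLV-pseudotyped with Wuhan-Hu-1 S carrying a 19-aa C-terminal deletion; signal was luciferase after two days, scaled between spike PP and fusion-protein-free PP.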

The target of assay [10] is Bile acid receptor (Homo sapiens) (UniProt Q96RI1). Description: qHTS assay for small molecule agonists of farnesoid X receptor signaling (AID 588527).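 Note: 0% = vehicle basal and 100% = reference agonist.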 To be noted: HEK293T FXR-UAS-bla, beta-lactamase ratio, 16 h; stronger effect = higher value. In a few lines:
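FXR-UAS-bla HEK293T, 10% dialyzed FBS; cpds up to 92 uM titration, 16 h 37 C; CCF4 dye 2 h RT; fluorescence. Normalized to chenodeoxycholic acid 100 uM (100%) and DMSO (0%); Hill fit gives EC50, efficacy.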

Assay [11] is described as follows: KB-8-5-11 P-gp reporter qHTS against the NCATS DSHEA and TCM libraries (AID 1919977; active = well fitted curve in the direction sought with a large enough effect; an effect the other way counts as inactive or inconclusive; note: 0% is about no effect). In a few lines:
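KB-8-5-11, 500 cells/well, DMEM/10% FBS without colchicine; 4 h attach; cpd titrations, 72 h, 37C/5% CO2; CellTiter-Glo, 30 min RT, luminescence.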

For assay [12], the target named is Nuclear receptor subfamily 1 group I member 3 (Homo sapiens) (UniProt Q14994). Kind of assay: Primary qHTS for antagonist of constitutive androstane receptor (CAR) against the NCATS DSHEA and TCM libraries (AID 1794836; active = well fitted curve in the direction sought with a large enough effect; an effect the other way counts as inactive or inconclusive). In a few lines:
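HepG2 cells stably carrying hCAR and a CYP2B6 luciferase reporter (2,500 cells/well) attached for 5 h, then received compounds with 48 uM CITCO for 24 h at 37C. ONE-Glo luminescence read antagonism; CellTiter-Fluor (405/540 nm) gave viability.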

“And” between values parts separate entries of the source, which are not always exact repeats. Equal entries are not always repeated. Results filed as inconclusive are left out. The source made the active and inactive calls. Unless noted, calls come from the whole dose curve.

Chain of Peroxisome proliferator-activated receptor delta (Homo sapiens) (Q03181 whole entry, looked up): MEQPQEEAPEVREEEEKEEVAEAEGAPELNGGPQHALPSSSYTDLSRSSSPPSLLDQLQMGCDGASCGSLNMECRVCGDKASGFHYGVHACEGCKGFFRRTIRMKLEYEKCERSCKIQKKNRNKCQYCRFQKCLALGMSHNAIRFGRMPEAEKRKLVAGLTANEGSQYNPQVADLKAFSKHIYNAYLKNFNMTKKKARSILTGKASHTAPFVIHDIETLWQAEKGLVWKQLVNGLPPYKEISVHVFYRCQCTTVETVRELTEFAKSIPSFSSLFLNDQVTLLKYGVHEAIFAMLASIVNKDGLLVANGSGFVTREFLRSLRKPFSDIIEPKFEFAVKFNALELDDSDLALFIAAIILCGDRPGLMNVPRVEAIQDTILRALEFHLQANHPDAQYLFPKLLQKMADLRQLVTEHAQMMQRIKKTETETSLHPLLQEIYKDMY
Chain of Phospholipid hydroperoxide glutathione peroxidase GPX4 (Homo sapiens) (P36969 whole entry, looked up): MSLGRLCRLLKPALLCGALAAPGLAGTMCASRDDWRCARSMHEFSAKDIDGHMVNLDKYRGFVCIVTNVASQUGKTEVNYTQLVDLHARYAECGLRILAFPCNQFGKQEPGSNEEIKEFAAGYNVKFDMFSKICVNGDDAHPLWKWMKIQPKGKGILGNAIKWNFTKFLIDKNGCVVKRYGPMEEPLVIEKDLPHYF
Chain of Bile acid receptor (Homo sapiens) (Q96RI1 whole entry, looked up): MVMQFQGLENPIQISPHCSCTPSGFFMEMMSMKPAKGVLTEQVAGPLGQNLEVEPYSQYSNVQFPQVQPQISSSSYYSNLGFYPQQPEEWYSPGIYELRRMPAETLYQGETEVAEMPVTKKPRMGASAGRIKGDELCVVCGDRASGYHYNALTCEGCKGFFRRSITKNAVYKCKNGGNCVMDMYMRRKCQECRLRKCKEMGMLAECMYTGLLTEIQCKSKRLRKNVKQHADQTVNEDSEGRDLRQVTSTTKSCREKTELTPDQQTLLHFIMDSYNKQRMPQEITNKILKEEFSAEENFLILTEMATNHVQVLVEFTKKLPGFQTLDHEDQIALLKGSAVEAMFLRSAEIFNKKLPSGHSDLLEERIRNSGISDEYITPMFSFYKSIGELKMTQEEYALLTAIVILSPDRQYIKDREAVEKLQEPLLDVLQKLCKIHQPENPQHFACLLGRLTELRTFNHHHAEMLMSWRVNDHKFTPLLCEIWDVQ
Chain of Nuclear receptor subfamily 1 group I member 3 (Homo sapiens) (Q14994 whole entry, looked up): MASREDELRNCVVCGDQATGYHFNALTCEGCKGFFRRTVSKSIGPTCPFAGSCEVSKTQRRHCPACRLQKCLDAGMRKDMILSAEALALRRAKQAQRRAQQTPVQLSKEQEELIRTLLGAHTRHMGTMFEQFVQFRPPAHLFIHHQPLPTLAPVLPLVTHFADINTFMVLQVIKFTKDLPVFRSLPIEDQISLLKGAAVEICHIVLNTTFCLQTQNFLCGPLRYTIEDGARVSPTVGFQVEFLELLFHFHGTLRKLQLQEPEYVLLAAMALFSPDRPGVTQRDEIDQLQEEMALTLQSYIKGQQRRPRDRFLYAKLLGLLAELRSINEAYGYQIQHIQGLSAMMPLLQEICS

For the molecule `CC[C@H]1C2C[C@H]3[C@@H]4N(C)c5ccccc5[C@@]45C[C@H](C2[C@H]5O)N3[C@@H]1O` (stereo partly drawn), the Potency result in assay [1], in assay [2], in assay [3], in assay [4], in assay [5] and in assay [6] was “inactive” in each case. Further, the Potency entry in [7] is “inactive”.

In the case of `C[Si](C)(C)O[Si](C)(C)O[Si](C)(C)C`, the outcome in assay [8] was inactive. Also, the Potency result in assay [1], in assay [2], in assay [3], in [4] and in assay [5] was “inactive” each time. The activity change, negative = inhibition in assay [9] is -16.4% [at 114 µM].

In the case of `C/C=C/C=C/C(=O)O`, the outcome in assay [8] was inactive. Moreover, the Potency entry in assay [1], in assay [2], in assay [3], in assay [4], in [5] and in [9] was “inactive” each time.

On to `CCC[C@@H]1CC(=O)N([C@@H](CC)C(N)=O)C1`, for which the Potency result in assay [1], in [2], in assay [3], in assay [4], in assay [5] and in assay [6] was “inactive” in each case. In addition, the Potency entry in assay [7] is “inactive”.

Regarding `COC(=O)c1ccccc1O`, in [8], the call was inactive. In addition, the Potency entry in assay [1], in assay [2], in assay [3], in assay [4] and in [5] was “inactive” each time. The activity change, negative = inhibition in assay [9] is 3.44%.

Take `CC1=CCC(C(C)(C)O)CC1` (stereo not drawn): the activation in [10] is -1.09% (inactive). Besides, the molecule was called inactive in assay [8]. The Potency result in assay [1], in assay [2], in assay [3], in assay [4], in assay [5] and in assay [11] was “inactive” in each case.

Regarding `C=C[C@H]1CN2CC[C@H]1C[C@H]2[C@H](O)c1ccnc2ccccc12`, the Potency result in assay [1], in assay [2], in assay [3], in assay [4], in assay [5] and in assay [6] was “inactive” in each case. Further, the Potency entry in assay [7] was “inactive”.

Regarding `CN(C)Cc1ccccc1`, in [8], the outcome was inactive. The Potency result in [1], in [2], in assay [3], in assay [4] and in [5] was “inactive” throughout.

As for `CC(C)=CCC/C(C)=C/C=C/C(C)=C/C=C/C(C)=C/C=C/C=C(C)/C=C/C=C(C)/C=C/C=C(\C)CCC=C(C)C`, the Potency result in assay [1], in [2], in [3], in assay [4], in [5] and in [12] was “inactive” each time. The Potency result in [11] is “inactive”.

Take `O=CCCCC=O`: the activation in [10] is -2.56% (inactive). Also, the molecule was called inactive in assay [8]. Moreover, the Potency result in [1], in assay [2], in [3], in assay [4] and in [5] was “inactive” each time.

Regarding `C=CC[N+]1([C@H]2C[C@H]3[C@@H]4CC[C@H]5C[C@H](O)[C@@H](N6CCOCC6)C[C@]5(C)[C@H]4CC[C@]3(C)[C@H]2OC(C)=O)CCCC1`, the Potency result in assay [1], in [2], in assay [3] and in assay [4] was “inactive” in each case. Besides, in assay [9], the activity change, negative = inhibition is -19.7% and -28.9%.

In the case of `C#C[C@]1(O)CC[C@@H]2[C@@H]3CCC4=CCCC[C@@H]4[C@H]3C(=C)C[C@@]21CC`, the Potency entry in [1], in [2], in assay [3] and in assay [4] was “inactive” in each case. For the same molecule, in assay [9], the activity change, negative = inhibition turned out to be 3.84%.

As for `CC(C)=CCC/C(C)=C/CC/C(C)=C/CC/C(C)=C/CC1=C(C)C(=O)c2ccccc2C1=O`, the Potency result in assay [1], in assay [2], in [3], in [4], in assay [5] and in assay [12] was “inactive” in each case.

Take `C[C@H]1C[C@H]2[C@H]3CCC4=CC(=O)C=C[C@]4(C)[C@@]3(F)[C@@H](O)C[C@]2(C)[C@@]1(OC(=O)c1ccccc1)C(=O)CO`: the Potency result in assay [1], in [2] and in [4] was “inactive” each time.

`CCCCCCCCCCCCCCCC(=O)OC1C(SC)OC(C(NC(=O)C2CC(CCC)CN2C)C(C)Cl)C(O)C1O` (stereo not drawn): the Potency entry in assay [1], in assay [2], in [3] and in assay [4] was “inactive” in each case. Moreover, in assay [9], the activity change, negative = inhibition was -14%.

In the case of `CC[C@H]1CN2CCc3cc(OC)c(OC)cc3C2C[C@@H]1CC1NCCc2cc(OC)c(OC)cc21` (stereo partly drawn), the Potency in assay [1] is 5.62 µM (active); in assay [2], 17.8 µM (active); in [3], 5.62 µM (active); in assay [9], 1.78 µM (active). The Potency result in [4] was “inactive”.

As for `Cc1cc(-c2ccc(N=Nc3c(S(=O)(=O)O)cc4cc(S(=O)(=O)O)cc(N)c4c3O)c(C)c2)ccc1N=Nc1c(S(=O)(=O)O)cc2cc(S(=O)(=O)O)cc(N)c2c1O`, the Potency entry in assay [1], in assay [2], in [3] and in assay [4] was “inactive” each time. In assay [9], the activity change, negative = inhibition came out at 2.81%.

On to `CC(C=CC1=C(C)CCCC1(C)C)=CC=CC(C)=CC(=O)Oc1c(C)c(C)c2c(c1C)CC[C@@](C)(CCC[C@H](C)CCC[C@H](C)CCCC(C)C)O2`, for which, in assay [1], the activity change, negative = inhibition was -3.62% [at 5.34 µM] (inactive). The activity change, negative = cytotoxicity is -9.73% [at 5.34 µM] (inactive) in [2] and -3.15% [at 5.34 µM] (inactive) in assay [4]. Also, the outcome in assay [3] was “inactive [at 5.34 µM]”; in assay [9], “inactive [at 5.25 µM]”.

For the molecule `CCC(C(=O)O)[C@H]1CC[C@H](C)[C@H]([C@@H](C)[C@H](O)[C@H](C)C(=O)[C@H](CC)[C@H]2OC3(C=C[C@@H](O)[C@]4(CC[C@@](C)([C@H]5CC[C@](O)(CC)[C@H](C)O5)O4)O3)[C@H](C)C[C@@H]2C)O1` (stereo partly drawn), the Potency was 3.98 µM (active) in assay [1]; 7.94 µM (active) in assay [2]; 0.891 µM (active) in assay [3]; 2.51 µM (active) in [5]; 0.794 µM (active) in assay [9].

In the case of `O=C(NNCS(=O)(=O)O)c1ccncc1`, the Potency result in assay [1], in assay [2], in assay [3] and in assay [5] was “inactive” in each case. For the same molecule, the activity change, negative = inhibition in [9] is -23.7%.

For `O=C(OCc1ccccc1)c1cccnc1`, the Potency entry in [1], in assay [2], in assay [3] and in assay [5] was “inactive” throughout. The activity change, negative = inhibition in assay [9] came to 1.27%.

With `O=C(OC1C(OC(=O)c2cccnc2)C(OC(=O)c2cccnc2)C(OC(=O)c2cccnc2)C(OC(=O)c2cccnc2)C1OC(=O)c1cccnc1)c1cccnc1` (stereo not drawn), the Potency entry in [1], in [2], in assay [3] and in assay [4] was “inactive” in each case. Also, in [9], the activity change, negative = inhibition was -19.4% [at 19 µM].

For the molecule `C=C/C=C\CC1=C(C)[C@@H](OC(=O)[C@H]2[C@H](C=C(C)C)C2(C)C)CC1=O`, the Potency entry in [1], in [2], in [3], in assay [4] and in [6] was “inactive” throughout.

In the case of `O=C(O)CC(O)CC(O)/C=C/c1c(C2CC2)nc2ccccc2c1-c1ccc(F)cc1` (stereo not drawn), the Potency result in assay [1], in assay [2], in assay [3], in assay [5] and in assay [9] was “inactive” in each case.

Turning to `CN1CCN(CCCN2c3ccccc3Sc3ccccc32)CC1`, the Potency in assay [1] is 28.2 µM (active); in [2], 31.6 µM (active); in [3] it was 31.6 µM (active); in [9] it was 31.6 µM (active).

For the molecule `CN(C)c1ccc(C(=C2C=CC(=[N+](C)C)C=C2)c2c(O)c(S(=O)(=O)[O-])cc3cc(S(=O)(=O)O)ccc23)cc1`, the Potency result in assay [1], in assay [2], in [3] and in assay [4] was “inactive” each time. The activity change, negative = inhibition in assay [9] is -12.7%.
